The whole screen tested about 5,500 compounds, of which about 2,000 (36%) were called active. Not shown: some 18% with an inconclusive outcome. No stated cut-off is given here; in the data, active means normalized growth mostly below about 0.91 (no sharp cut-off); inconclusive means no clear call, values can overlap the other calls; inactive means mostly above about 0.92. The list shows a part of the results.
Assay: chemical genetic growth profiling, strain panel (AID 1159580);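 further: tested at 20 µM; growth read once vehicle control cultures reached saturation at 30 °C; 1 = growth at the plate median or of vehicle wells; lower values mean less growth of the strain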
Conditions: growth OD

Measured: normalized growth

COc1ccc(C[C@H](N)C(=O)N[C@@H]2[C@@H](CO)OC(n3cnc4c(N(C)C)ncnc43)[C@@H]2O)cc1 (some centres not stated)
inactive: S. cerevisiae deletion strains, locus YJR075W, strain HOC1, active compounds read low 0.997 | S. cerevisiae deletion strains, locus YKL009W, strain mrt4, active compounds read low 1.03 | S. cerevisiae deletion strains, locus YKL068W, active compounds read low 1.02 | S. cerevisiae deletion strains, locus YKL085W, strain MDH1 (second series), active compounds read low 1.01 | S. cerevisiae deletion strains, locus YKL085W, strain MDH1, active compounds read low 1.01 | S. cerevisiae deletion strains, locus YKL160W, strain elf1, active compounds read low 0.993 | S. cerevisiae deletion strains, locus YKL190W, strain CNB1, active compounds read low 1 | S. cerevisiae deletion strains, locus YKR001C, strain vps1, active compounds read low 1.02 | S. cerevisiae deletion strains, locus YKR026C, strain gcn3, active compounds read low 1 | S. cerevisiae deletion strains, locus YKR091W, strain srl3, active compounds read low 1.02 | S. cerevisiae deletion strains, locus YLL001W, strain dnm1, active compounds read low 0.961 | S. cerevisiae deletion strains, locus YLL026W, active compounds read low 0.987 | S. cerevisiae deletion strains, locus YLL041C, strain sdh2, active compounds read low 1 | S. cerevisiae deletion strains, locus YLR027C, strain aat2, active compounds read low 0.997 | S. cerevisiae deletion strains, locus YLR039C, strain RIC1, active compounds read low 1.04 | S. cerevisiae deletion strains, locus YLR058C, strain SHM2, active compounds read low 1.01 | S. cerevisiae deletion strains, locus YLR102C, strain apc9, active compounds read low 1.01 | S. cerevisiae deletion strains, locus YLR113W, strain HOG1, active compounds read low 0.989 | S. cerevisiae deletion strains, locus YLR221C, strain rsa3, active compounds read low 0.991 | S. cerevisiae deletion strains, locus YLR258W, strain gsy2, active compounds read low 1 | S. cerevisiae deletion strains, locus YLR262C, strain YPT6 (second series), active compounds read low 1.01 | S. cerevisiae deletion strains, locus YLR262C, strain YPT6, active compounds read low 1.04 | S. cerevisiae deletion strains, locus YLR268W, strain sec22, active compounds read low 1.01 | S. cerevisiae deletion strains, locus YLR320W, strain mms22, active compounds read low 1 | S. cerevisiae deletion strains, locus YLR330W, strain CHS5, active compounds read low 1.01 | S. cerevisiae deletion strains, locus YLR342W, strain FKS1 (second series), active compounds read low 0.992 | S. cerevisiae deletion strains, locus YLR342W, strain FKS1, active compounds read low 0.996 | S. cerevisiae deletion strains, locus YLR357W, strain rsc2, active compounds read low 1.01 | S. cerevisiae deletion strains, locus YLR370C, strain arc18, active compounds read low 0.985 | S. cerevisiae deletion strains, locus YLR371W, strain rom2, active compounds read low 1.02 | S. cerevisiae deletion strains, locus YLR384C, strain iki3, active compounds read low 0.979 | S. cerevisiae deletion strains, locus YLR418C, strain cdc73, active compounds read low 0.988 | S. cerevisiae deletion strains, locus YML016C, strain PPZ1, active compounds read low 1.01 | S. cerevisiae deletion strains, locus YML032C, strain rad52, active compounds read low 1.03 | S. cerevisiae deletion strains, locus YML120C, strain ndi1, active compounds read low 0.996 | S. cerevisiae deletion strains, locus YML124C, strain tub3, active compounds read low 1.02 | S. cerevisiae deletion strains, locus YMR058W, strain fet3, active compounds read low 1 | S. cerevisiae deletion strains, locus YMR078C, strain ctf18, active compounds read low 1.02 | S. cerevisiae deletion strains, locus YMR125W, strain sto1, active compounds read low 1.01 | S. cerevisiae deletion strains, locus YMR129W, active compounds read low 0.995 | S. cerevisiae deletion strains, locus YMR205C, strain PFK2, active compounds read low 1 | S. cerevisiae deletion strains, locus YMR223W, strain ubp8, active compounds read low 1.03 | S. cerevisiae deletion strains, locus YMR231W, strain pep5, active compounds read low 0.987 | S. cerevisiae deletion strains, locus YMR263W, strain SAP30, active compounds read low 1 | S. cerevisiae deletion strains, locus YMR307W, strain GAS1, active compounds read low 1.06 | S. cerevisiae deletion strains, locus YNL067W, strain RPL9B, active compounds read low 1 | S. cerevisiae deletion strains, locus YNL071W, strain lat1, active compounds read low 1.01 | S. cerevisiae deletion strains, locus YNL128W, strain TEP1, active compounds read low 1.01 | S. cerevisiae deletion strains, locus YNL153C, strain GIM3, active compounds read low 0.988 | S. cerevisiae deletion strains, locus YNL183C, strain NPR1, active compounds read low 0.935 | S. cerevisiae deletion strains, locus YNL209W, strain ssb2, active compounds read low 0.996 | S. cerevisiae deletion strains, locus YNL233W, strain BNI4, active compounds read low 1 | S. cerevisiae deletion strains, locus YNL248C, strain rpa49, active compounds read low 1.01 | S. cerevisiae deletion strains, locus YNL250W, strain rad50, active compounds read low 1.04 | S. cerevisiae deletion strains, locus YNL271C, strain bni1, active compounds read low 1.01 | S. cerevisiae deletion strains, locus YNL298W, strain CLA4, active compounds read low 1.01 | S. cerevisiae deletion strains, locus YNL307C, strain MCK1, active compounds read low 1.04 | S. cerevisiae deletion strains, locus YNL322C, strain KRE1 (second series), active compounds read low 0.994 | S. cerevisiae deletion strains, locus YNL322C, strain KRE1, active compounds read low 1.01 | S. cerevisiae deletion strains, locus YNR049C, strain mso1, active compounds read low 0.987 | S. cerevisiae deletion strains, locus YNR052C, strain pop2, active compounds read low 1.02 | S. cerevisiae deletion strains, locus YOL006C, strain TOP1, active compounds read low 1.02 | S. cerevisiae deletion strains, locus YOL012C, strain htz1 0.862 | S. cerevisiae deletion strains, locus YOL147C, strain pex11, active compounds read low 1.02 | S. cerevisiae deletion strains, locus YOR001W, strain rrp6, active compounds read low 0.988 | S. cerevisiae deletion strains, locus YOR061W, strain CKA2, active compounds read low 1.01 | S. cerevisiae deletion strains, locus YOR069W, strain VPS5, active compounds read low 0.996 | S. cerevisiae deletion strains, locus YOR070C, strain gyp1, active compounds read low 0.984 | S. cerevisiae deletion strains, locus YOR080W, strain dia2, active compounds read low 0.992 | S. cerevisiae deletion strains, locus YOR083W, strain WHI5, active compounds read low 1.02 | S. cerevisiae deletion strains, locus YOR106W, strain vam3, active compounds read low 0.984 | S. cerevisiae deletion strains, locus YOR136W, strain idh2, active compounds read low 1.02 | S. cerevisiae deletion strains, locus YOR144C, strain elg1, active compounds read low 1.01 | S. cerevisiae deletion strains, locus YOR184W, strain ser1, active compounds read low 1.04 | S. cerevisiae deletion strains, locus YOR231W, strain MKK1, active compounds read low 0.961 | S. cerevisiae deletion strains, locus YOR265W, strain rbl2, active compounds read low 0.991 | S. cerevisiae deletion strains, locus YOR270C, strain vph1, active compounds read low 0.993 | S. cerevisiae deletion strains, locus YOR290C, strain snf2, active compounds read low 1 | S. cerevisiae deletion strains, locus YOR316C, strain cot1, active compounds read low 1.02 | S. cerevisiae deletion strains, locus YPL051W, strain arl3, active compounds read low 0.976 | S. cerevisiae deletion strains, locus YPL055C, strain LGE1, active compounds read low 1 | S. cerevisiae deletion strains, locus YPL078C, strain atp4, active compounds read low 0.972 | S. cerevisiae deletion strains, locus YPL106C, strain sse1, active compounds read low 0.996 | S. cerevisiae deletion strains, locus YPL240C, strain hsp82, active compounds read low 0.986 | S. cerevisiae deletion strains, locus YPL241C, strain CIN2, active compounds read low 1 | S. cerevisiae deletion strains, locus YPL256C, strain CLN2, active compounds read low 0.965 | S. cerevisiae deletion strains, locus YPR119W, strain clb2, active compounds read low 1.01 | S. cerevisiae deletion strains, locus YPR141C, strain kar3, active compounds read low 1.03 | S. cerevisiae deletion strains, locus YPR163C, strain tif3, active compounds read low 1.02 | S. cerevisiae deletion strains, locus YPR167C, strain met16, active compounds read low 1.02 | S. cerevisiae deletion strains, strain wtn01, active compounds read low 0.986 | S. cerevisiae strains, strain wild type, active compounds read low 1.01

Reference: PubChem BioAssay AID1159580 (chemical genetic matrix, 2015)
